Measurements taken from PubChem BioAssay.
Potency and affinity values are given separately. Activity calls are given as the source filed them. A call without a number means that no potency is given here. The rule behind the calls is not given here.

Assay: toxicity toward immortalized ovarian surface epithelium – cell-based, plate reader, dry powder samples, cytotoxicity control for PAX8 inhibitor project, dose response (AID 743045);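 note: more negative values mean more cell killing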
Conditions: IOSE-T80 ovarian epithelial cells; series mostly up to 35 µM

SMILES | outcome
COc1cccc(-c2ccc3c(c2)[C@@H]2[C@@H](CCN2S(=O)(=O)c2ccccc2C)[C@H](CO)N3C)c1 | inactive
C[C@@H]1CCCCO[C@H](CN(C)Cc2ccc(C(F)(F)F)cc2)[C@@H](C)CN([C@@H](C)CO)C(=O)c2cc(NC(=O)c3ccccc3)ccc2O1 | inactive
C[C@@H]1CCCCO[C@H](CN(C)C(=O)Cc2ccccc2)[C@@H](C)CN([C@@H](C)CO)C(=O)c2cc(NS(=O)(=O)c3ccc(Cl)cc3)ccc2O1 | inactive
C[C@H](CO)N1C[C@H](C)[C@H](CN(C)CC2CCCCC2)OCCCC[C@H](C)Oc2ccc(NC(=O)Nc3ccccc3)cc2C1=O | inactive
C[C@H](CO)N1C[C@H](C)[C@@H](CN(C)S(=O)(=O)c2ccc(Cl)cc2)OCCCC[C@H](C)Oc2ccc(NS(=O)(=O)c3ccc(F)cc3)cc2C1=O | inactive
CN(C)CCCN(C(=O)CCOc1ccccc1)c1nc2c(F)cccc2s1 | inactive
COc1ccccc1NC(=O)N1CCCCN2[C@H](C1)[C@@H](c1ccc(-c3cccc(C#N)c3)cc1)[C@@H]2CO | inactive
COc1ccc(S(=O)(=O)Nc2ccc3c(c2)C(=O)N([C@H](C)CO)C[C@H](C)[C@H](CN(C)S(=O)(=O)c2ccc(F)cc2)OCCCC[C@H](C)O3)cc1 | inactive
C[C@H]1CN([C@@H](C)CO)S(=O)(=O)c2ccc(C#Cc3ccccc3F)cc2O[C@H]1CN(C)C(=O)c1ccc2c(c1)OCO2 | inactive
O=C(CCS(=O)(=O)c1ccccc1)Nc1nc2ccc(F)cc2s1 | inactive
O=C(C1CCC1)N1CCCCN2[C@H](CO)[C@H](c3ccc(-c4cccc(F)c4)cc3)[C@H]2C1 | inactive
